The source of these data is PubChem BioAssay (EPA / NIEHS).

Test [1] in a line: TOX21_p53_BLA_p2_viability: Viability Assessment in the Tox21 HCT-116 p53 Agonism Beta-lactamase Assay, Phase 2 (AID 2283591).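 Also: actives lower the ATP signal meaning cytotoxicity.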 Summed up: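 HCT116 p53-bla cells, 4000/well, dosed after 5 h plating (217-fold dilution of DMSO stocks) and incubated 16 h at 37C. Viability taken as cellular ATP by CellTiter-Glo luminescence after 30 min RT; signal loss marks cytotoxicity.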
Test [2] deals with Cellular tumor antigen p53 (Homo sapiens) (UniProt P04637). Nature of the test: TOX21_p53_BLA_p2_ratio: Tox21 HCT-116 p53 Agonism Beta-lactamase Assay, Ratio, Phase 2 (AID 2283592). The method, boiled down:
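Ratio endpoint: beta-lactamase cleavage of CCF4-AM, blue (460 nm) over green (530 nm). HCT116 reporter line; 16 h treatment, 37C; substrate 2 h RT.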

Test [3] can be described thus: TOX21_p53_BLA_p4_viability: Viability Assessment in the Tox21 HCT-116 p53 Agonism Beta-lactamase Assay, Phase 4 (AID 2283597).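 Also: hits lower the luminescence signal meaning cytotoxicity.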 Summed up: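 Cytotoxicity was inferred from loss of CellTiter-Glo luminescence. HCT116 cells had been dosed with compounds after 5 h plating, incubated 16 h at 37C and 5% CO2, and exposed to the CCF4-AM substrate for 2 h.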
Test [4] is described as follows: TOX21_p53_BLA_p5_viability: Viability Assessment in the Tox21 HCT-116 p53 Agonism Beta-lactamase Assay, Phase 5 (AID 2283600). Summed up: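 Luciferase-coupled ATP quantitation of cells treated for 16 h (37C, 5% CO2) with test chemicals delivered in DMSO via a 217-fold dilution; 4000 cells/well; reagent incubated 30 min at room temperature before luminescence reading.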

Test [5] deals with Cellular tumor antigen p53 (Homo sapiens) (UniProt P04637). Briefly: TOX21_p53_BLA_p4_ratio: Tox21 HCT-116 p53 Agonism Beta-lactamase Assay, Ratio, Phase 4 (AID 2283601). Summed up:
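HCT-116 p53 beta-lactamase reporter cells (4000/well) preincubated 5 h, then compound (217-fold dilution of DMSO stock) for 16 h at 37C. CCF4-AM substrate added 2 h at room temperature; 460/530 nm emission ratio fitted upward versus DMSO.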

The target is the same in test [6]. Briefly: TOX21_p53_BLA_p5_ratio: Tox21 HCT-116 p53 Agonism Beta-lactamase Assay, Ratio, Phase 5 (AID 2283599). The method, boiled down:
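HCT-116 p53-bla cells (4000/well) plated 5 h, dosed with compound (217-fold DMSO dilution) for 16 h at 37 C; CCF4-AM substrate 2 h at room temperature. Activity is the 460/530 nm emission ratio (405 nm excitation), fitted in gain-of-signal direction versus DMSO.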

A short description of test [7]: TOX21_p53_BLA_p3_viability: Viability Assessment in the Tox21 HCT-116 p53 Agonism Beta-lactamase Assay, Phase 3 (AID 2283593).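 Also: cells exposed to compound for 16 h before reading.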 Summed up: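 HCT116 cells, 4000/well, dosed 5 h after plating by pin transfer (217-fold dilution from DMSO stock) and incubated 16 h at 37C, 5% CO2. Viability read as ATP luminescence with CellTiter-Glo after 30 min at room temperature.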

Test [8] addresses Cellular tumor antigen p53 (Homo sapiens) (UniProt P04637). Briefly: TOX21_p53_BLA_p3_ratio: Tox21 HCT-116 p53 Agonism Beta-lactamase Assay, Ratio, Phase 3 (AID 2283596). The method, boiled down: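 Cells were seeded at 4000/well, rested 5 h at 37C, then dosed with DMSO compound solutions (217-fold dilution) for 16 h. CCF4-AM substrate was loaded for 2 h at room temperature, and the 460/530 nm emission ratio was fitted for gain of signal versus DMSO.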

In test [9] the target is PGR (gene 5241) (UniProt P06401). Nature of the test: TOX21_PR_BLA_Followup_Antagonist_ratio: Tox21 HEK293 Progesterone Receptor (PR) Antagonism Beta-lactamase Follow-Up Assay, Ratio (AID 2283934). Summed up: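 Read-out: blue/green beta-lactamase FRET ratio (cleaved ch2 over uncleaved ch1), fitted relative to DMSO baseline. Cells: PR-UAS-bla HEK293T, GAL4-UAS reporter, stimulated with 1 nM R5020 final; 16 hr compound exposure, 37C.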
PGR (gene 5241), sequence (P06401 whole entry, looked up, the tested form may be a part): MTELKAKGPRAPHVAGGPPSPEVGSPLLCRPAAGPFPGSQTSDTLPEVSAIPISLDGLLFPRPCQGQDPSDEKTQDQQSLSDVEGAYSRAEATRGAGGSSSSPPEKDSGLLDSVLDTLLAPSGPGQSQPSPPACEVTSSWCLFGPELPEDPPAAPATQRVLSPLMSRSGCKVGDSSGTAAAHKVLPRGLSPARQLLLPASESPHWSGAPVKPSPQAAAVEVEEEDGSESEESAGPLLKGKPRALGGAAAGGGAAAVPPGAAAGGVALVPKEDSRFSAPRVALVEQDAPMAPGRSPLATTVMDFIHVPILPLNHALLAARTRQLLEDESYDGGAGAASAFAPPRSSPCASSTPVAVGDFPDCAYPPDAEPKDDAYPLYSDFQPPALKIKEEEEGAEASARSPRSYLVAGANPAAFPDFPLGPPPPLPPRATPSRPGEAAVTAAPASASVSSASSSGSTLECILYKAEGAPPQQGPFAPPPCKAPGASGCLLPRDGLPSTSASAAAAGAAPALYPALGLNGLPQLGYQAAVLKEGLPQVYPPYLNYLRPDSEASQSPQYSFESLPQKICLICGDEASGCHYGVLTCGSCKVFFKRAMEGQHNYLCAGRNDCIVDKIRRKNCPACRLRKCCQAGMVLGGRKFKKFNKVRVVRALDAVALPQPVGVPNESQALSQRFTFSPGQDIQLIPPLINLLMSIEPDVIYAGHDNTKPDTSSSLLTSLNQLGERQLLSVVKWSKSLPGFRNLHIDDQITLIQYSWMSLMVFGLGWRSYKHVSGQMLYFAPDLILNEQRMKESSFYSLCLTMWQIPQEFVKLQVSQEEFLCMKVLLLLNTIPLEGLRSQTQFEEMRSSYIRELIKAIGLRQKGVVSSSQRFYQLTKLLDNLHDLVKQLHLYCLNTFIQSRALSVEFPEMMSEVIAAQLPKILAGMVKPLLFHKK

Test [10] is described as follows: TOX21_PR_BLA_Followup_Agonist_viability: Viability Assessment in the Tox21 HEK293 Progesterone Receptor (PR) Agonism Beta-lactamase Follow-Up Assay (AID 2283935).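 Also: signal loss means lower viability so actives are cytotoxic.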 Summed up:
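Luminescent ATP quantitation (CellTiter-Glo, 30 min, room temperature) in the same wells as the beta-lactamase read, on PR-UAS-bla HEK293T cells exposed to compound for 16 hr at 37C in 2% charcoal-stripped serum.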

Test [11] is described as follows: TOX21_PR_BLA_Followup_Antagonist_viability: Viability Assessment in the Tox21 HEK293 Progesterone Receptor (PR) Antagonism Beta-lactamase Follow-Up Assay (AID 2283936).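 Also: cells exposed to compound with R5020 agonist for 16 h; hits lower the luminescence signal meaning cytotoxicity.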 The method, boiled down:
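PR-UAS-bla HEK293T cells in medium with 2% charcoal-stripped FBS were treated with compounds plus R5020 for 16 hr at 37C. After the beta-lactamase read, CellTiter-Glo was added to the same wells and luminescence read after 30 min at room temperature.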

Test [12] deals with PGR (gene 5241) (UniProt P06401). Nature of the test: TOX21_PR_LUC_Followup_Agonist: Tox21 HEK293 Progesterone Receptor (PR) Agonism Luciferase Follow-Up Assay (AID 2283937; active = hit-call score of the fitted dose curve at least 0.9, where 1 is the maximum; inactive = score below 0.9). Summed up: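 Luminescence read-out (ONE-Glo, 30 min at room temperature) of PR-driven luciferase in HEK293-PR-A-luc cells after 16 h compound exposure at 37C; gain of signal fitted relative to DMSO baseline.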

Test [13] can be described thus: TOX21_PR_LUC_Followup_Antagonist_viability: Viability Assessment in the Tox21 HEK293 Progesterone Receptor (PR) Antagonism Luciferase Follow-Up Assay (AID 2283940). The method, boiled down: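 Read-out: CellTiter-Glo ATP luminescence, loss of signal taken as reduced viability. Cells: HEK293-PR-A-luc, 3,000/well, 5 h settling, then 16 h compound exposure at 37C, 0% CO2.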

The nature of test [14]: TOX21_PR_LUC_Followup_Agonist_viability: Viability Assessment in the Tox21 HEK293 Progesterone Receptor (PR) Agonism Luciferase Follow-Up Assay (AID 2283941).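 Also: loss of signal means cytotoxicity so actives lower viability.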 The method, boiled down:
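Cytotoxicity counter-screen: ATP content by CellTiter-Glo luminescence, loss of signal = reduced viability. HEK293-PR-A-luc, 3,000 cells/well, compound exposure 16 h, 37C.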

Inconclusive results are not listed. Some structures have more than one record in an assay (separate samples or runs), and their calls can disagree. Activity calls are given as the source filed them. The calls were made as follows, unless noted: active = hit-call score of the fitted dose curve at least 0.9, where 1 is the maximum; inconclusive = response in the unintended direction; inactive = score below 0.9.

Cellular tumor antigen p53 (Homo sapiens), sequence (P04637 whole entry, looked up): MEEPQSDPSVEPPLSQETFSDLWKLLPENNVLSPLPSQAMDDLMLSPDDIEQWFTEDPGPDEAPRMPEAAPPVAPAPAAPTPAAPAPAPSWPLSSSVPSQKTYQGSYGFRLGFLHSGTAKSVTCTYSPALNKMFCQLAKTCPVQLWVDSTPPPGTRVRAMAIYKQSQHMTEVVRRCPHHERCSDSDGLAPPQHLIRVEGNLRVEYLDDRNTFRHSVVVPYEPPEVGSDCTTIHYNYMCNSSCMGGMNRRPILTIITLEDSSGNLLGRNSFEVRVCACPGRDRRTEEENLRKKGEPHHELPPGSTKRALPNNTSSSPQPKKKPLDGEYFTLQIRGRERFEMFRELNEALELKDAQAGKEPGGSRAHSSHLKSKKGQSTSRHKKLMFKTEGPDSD

For the compound `CCCc1ncc(C[n+]2ccccc2C)c(N)n1`, the call in [1], in test [2], in test [3], in test [4] and in [5] was inactive.
As to `CC(=O)SC[C@@H](C)C(=O)N1CCC[C@H]1C(=O)N[C@@H](Cc1ccccc1)C(=O)O`, the result in test [1], in test [2], in test [6] and in [4] was inactive.
Regarding `NC(=S)NC(N)=S`, the outcome in test [1], in [2], in test [3], in test [4] and in [5] was inactive.
As for `OC[C@@H](O)C(O)[C@@H](O)CO` (stereo partly drawn), the call in test [1], in test [2], in test [6] and in test [4] was inactive.
`C[C@@H]1O[C@@H](O[C@@H]2[C@@H](O)[C@H](OCCc3ccc(O)c(O)c3)O[C@H](CO[C@@H]3O[C@H](CO)[C@@H](O)[C@H](O)[C@H]3O)[C@H]2OC(=O)/C=C/c2ccc(O)c(O)c2)[C@H](O)[C@H](O)[C@H]1O`: the result in [1], in test [2], in test [3] and in test [4] was inactive.
Take `O=P(O)(O)C(O)(Cn1ccnc1)P(=O)(O)O`: the compound was called inactive in test [1], in [2], in [6], in test [4] and in test [5].
`Cc1c(Cn2ccnc2)c2ccccc2n1CCC(=O)O`: the call in [1], in test [2], in test [6], in [4] and in test [5] was inactive.
Take `C[C@@H]1C\C=C/C=C/C=C/C=C/[C@H](O[C@@H]2O[C@H](C)[C@@H](O)[C@H](N)[C@@H]2O)C[C@@H]2O[C@](O)(C[C@@H](O)C[C@@H]3O[C@@H]3/C=C\C(=O)O1)C[C@H](O)[C@H]2C(=O)O`: the compound was classed as inactive in test [1], in test [2] and in test [6].
For the compound `CN1CCN(C(=O)C2CCCCC2)CC1`, the call in test [1], in test [2] and in test [4] was inactive.
For the compound `NC/C=C/C(=O)O`, the result in test [1], in test [2], in [4] and in [5] was inactive.
Turning to `O=C(O)c1ccc(NC2OC[C@@H](O)[C@H](O)[C@H]2O)cc1` (stereo partly drawn), the compound was classed as inactive in test [1], in [2] and in test [5].
Take `O=C(O)CCCC/C=C(\c1ccccc1)c1cccnc1`: the outcome in test [1], in [7], in test [8], in [3] and in test [6] was inactive.
As to `C=CCOc1cc(Cl)ccc1C(=O)NCCN(CC)CC`, the outcome in test [1], in test [2], in test [6] and in test [5] was inactive.
Usually AC50 stands for the midpoint of the concentration-response curve, whichever way the signal moves. As for `C=C(C)C(=O)OCC[N+](C)(C)C`, the outcome in [1], in [2] and in test [5] was inactive. The AC50 in test [6] is 72.9 µM (active).
`CCC(C)C(C(=O)OCC[N+](C)(CC)CC)c1ccccc1` (stereo not drawn): the result in test [1], in [7], in test [8] and in [3] was inactive.
Take `CC(N)CCCC(C)(C)O` (stereo not drawn): the outcome in test [1], in test [2] and in test [4] was inactive.
As to `CCCC(=O)OC[C@@H](OC(=O)CCC)[C@@H](OC(=O)CCC)[C@H](Cn1c2nc(=O)[nH]c(=O)c-2nc2cc(C)c(C)cc21)OC(=O)CCC`, the compound was classed as inactive in [1], in test [7], in test [8] and in test [3].
Turning to `O=[N+]([O-])c1ccc(/C=N\O)o1`, the result in [1], in test [2], in test [6] and in test [5] was inactive.
Turning to `CCc1ccc(C)cc1`, the outcome in test [1], in [2] and in test [4] was inactive.
In the case of `CC(=O)OC[C@H]1O[C@@H](O[C@H]2[C@H](O)[C@@H](OC(=O)c3ccccc3C(=O)O)[C@H](O)O[C@@H]2COC(C)=O)[C@H](O)[C@@H](OC(=O)c2ccccc2C(=O)O)[C@@H]1O`, the result in test [1], in [7], in test [8] and in [3] was inactive.
With `COc1cc([C@H]2Oc3cc([C@H]4Oc5cc(O)cc(O)c5C(=O)[C@@H]4O)ccc3O[C@@H]2CO)ccc1O`, in test [1], the compound was called inactive. The AC50 is 86.2 µM (active) in [2] and 87.1 µM (active) in test [5].
On to `CCCCOC(=O)CO`, for which the outcome in [1], in test [2], in [4] and in test [5] was inactive.
Take `CC(=O)OCC(=O)[C@@]1(O)CC[C@H]2[C@@H]3CCC4=CC(=O)C=C[C@]4(C)[C@@]3(F)[C@@H](O)C[C@@]21C`: the result (in test [1]; in test [2]; in test [4]; in test [5]; in the test with PGR (gene 5241) [9]; in test [10]) was inactive. Moreover, the call in test [11], in [13] and in [14] was inactive. Further, the AC50 with PGR (gene 5241) [12] was 0.123 µM (active).
As for `O=C(O)c1cc(=O)c2ccccc2o1`, the compound was called inactive in [1], in [2], in test [4] and in test [5].
Turning to `OCCN1CCN(CCCN2c3ccccc3C=Cc3ccccc32)CC1`, the call in test [1], in [7], in test [8], in test [3], in [6] and in test [4] was inactive. In [5], the outcome was inactive. In [3], the AC50 is 28.1 µM (active).
For the compound `CC(C)(C)NC[C@H](O)COc1cccc2c1CCCC2=O`, the compound was called inactive in test [1], in [7], in test [8], in [3], in test [6] and in test [4].
Consider `CC(C)(C)CC(C)(C)c1cc(Cc2cc(C(C)(C)CC(C)(C)C)cc(-n3nc4ccccc4n3)c2O)c(O)c(-n2nc3ccccc3n2)c1`, for which the compound was called inactive in [1], in [7], in test [8], in test [3], in test [6] and in test [4].
For the compound `OCCN1C[C@H](O)[C@@H](O)[C@H](O)[C@H]1CO`, the call in [1], in test [7], in test [8], in test [3], in [6] and in test [4] was inactive.
For the compound `COc1cc2nc(N3CCN(C(=O)C4COc5ccccc5O4)CC3)nc(N)c2cc1OC` (stereo not drawn), the call in test [1], in [7], in [8] and in [3] was inactive.
Turning to `ClC(Cl)(Br)Br`, the call in [1], in test [2] and in test [4] was inactive.
With `CN1CCN(CC(=O)N2c3ccccc3C(=O)Nc3cccnc32)CC1`, the compound was classed as inactive in test [1], in test [7], in test [8] and in test [3].
